From PubChem
GDH-TPI counter-1: GDH-TPI coupled enzyme inhibition counter-screen. GDH-TPI coupled enzyme counterscreen, NADH absorbance. 360,000 compounds, 1.2% hits. AID 588335. inhibition, % at 4.8 µM; in the data active = inhibition above about 30%;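 note: 0% = DMSO wells and 100% = wells lacking the enzyme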
Mtb UGM inh: Mtb UDP-galactopyranose mutase inhibition. purified UGM, fluorescence polarization probe displacement. inhibition, % at 10 µM. 320,000 compounds, 0.06% hits. P9WIQ1; in the data active = inhibition above about 10%, passing the limit was not always enough; inconclusive = no clear call, values can overlap the other calls
Mtb FBA inh: inhibits M. tuberculosis FBA enzyme. P9WQA3. purified M. tuberculosis FBA, fluorescence read-out. AID 588726. 360,000 compounds, 2.3% hits. inhibition, % at 1 µM;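 note: 0% = vehicle and 100% = reference inhibitor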
Rv3671c protease: inhibitors of M. tuberculosis serine protease Rv3671c | inhibition, % at 5.96 µM | 320,000 compounds, 0.048% hits | P9WHR9 | AID 2606; in the data active = inhibition above about 38%;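 note: extracellular domain of Rv3671c used as enzyme; 0% = enzyme with DMSO and 100% = no enzyme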
Target sequence (P9WHR9 whole entry, looked up, the tested form may be a part): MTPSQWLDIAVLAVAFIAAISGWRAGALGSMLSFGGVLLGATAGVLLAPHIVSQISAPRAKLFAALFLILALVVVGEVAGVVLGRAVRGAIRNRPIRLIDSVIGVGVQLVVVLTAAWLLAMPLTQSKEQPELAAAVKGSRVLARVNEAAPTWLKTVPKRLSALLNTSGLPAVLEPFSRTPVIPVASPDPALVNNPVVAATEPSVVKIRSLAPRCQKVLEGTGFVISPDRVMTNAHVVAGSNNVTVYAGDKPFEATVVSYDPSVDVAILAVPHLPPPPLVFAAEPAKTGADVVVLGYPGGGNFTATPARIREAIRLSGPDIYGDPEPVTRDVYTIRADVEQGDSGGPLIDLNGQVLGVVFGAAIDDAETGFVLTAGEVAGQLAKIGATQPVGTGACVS
RecA splice inh: Mtb RecA intein splicing inhibition; P9WHJ3; cell-free RecA intein splicing, fluorescence; inhibition, % (concentration not given with the values); 290,000 compounds, 0.75% hits; in the data active = inhibition above about 30%; inconclusive = no clear call, values can overlap the other calls;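 note: 0% = vehicle wells and 100% = reference inhibitor control wells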
Mtb bLac sens: beta-lactam sensitization of Mtb H37Rv | inhibition, % at 25 µM | 330,000 compounds, 0.27% hits | M. tuberculosis H37Rv growth with meropenem, percent inhibition; call rule not given here;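 note: growth measured after seven days incubation then overnight dye step; 0% = bacteria only wells and 100% = bacteria with antibiotic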
Mtb FBA inh conf: confirmation of M. tuberculosis fructose-bisphosphate aldolase inhibitors | shares compounds with Mtb FBA inh | purified M. tuberculosis FBA, fluorescence read-out | 5,600 compounds, 78% hits | inhibition, % at 1 µM;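 note: 0% = vehicle wells and 100% = reference inhibitor wells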
GDH-TPI counter-2: inhibits GDH-TPI coupling enzymes, flagging Mtb FBA hits; shares compounds with Mtb FBA inh; inhibition, % at 1 µM; GDH-TPI coupled enzyme counterscreen, fluorescence; 5,600 compounds, 81% hits; in the data active = inhibition above about 10%
An asterisk follows results filed as active; u = inconclusive; x = not tested or not shown; + = active, no number. A selection: hits, their analogues and other compounds. The true share with any hit is near 4%. Cut-off read from the data, not from the text of the source, unless noted: active = inhibition above about 27%; inactive = the rest.

SMILES | GDH-TPI counter-1 | Mtb UGM inh | Mtb FBA inh | Rv3671c protease | RecA splice inh | Mtb bLac sens | Mtb FBA inh conf | GDH-TPI counter-2
Cc1ccc2nc(-c3cccc(S(=O)(=O)N(C)C)c3)cn2c1 | 4 | -5 | 5 | 2 | -2 | 48 | x | x
CC(C)N(C(=O)[C@H]1C[C@H](CC(=O)NCCN2CCOCC2)C(=O)N2CCc3c([nH]c4cc(-c5ccco5)ccc34)[C@]12C)C(C)C | 4 | x | 36* | x | x | x | 150* | 124*
CCN(C(=O)c1cc(Cl)ccc1Cl)C1CCS(=O)(=O)C1 (configuration not stated) | 2 | 1 | -1 | 1 | -2 | -12 | x | x
CCOC(=O)c1cn(Cc2cccc(Cl)c2)c2cc(C)nn2c1=O | 11 | 1 | 28* | -3 | -1 | 20 | 67* | 53*
Cc1cc(C)cc(NC(=S)Nc2cccc3cnccc23)c1 | 2 | x | 0 | x | x | x | x | x
COc1ccc2oc(C(=O)OCC(=O)Nc3ccc(NC(C)=O)cc3)c(C)c2c1 | 8 | 2 | 27* | -75 | x | -2 | 94* | 80*
O=C(CCc1ccccc1)NNC(=O)c1cc(Cl)ccc1O | 9 | 2 | 35* | -1 | 8 | 3 | 0 | -3
Cc1c(C(=O)O)cccc1-c1ccc(/C=N/Nc2ccc(Br)cc2)o1 | 22 | 1 | 11 | 7 | 2 | 97 | x | x
Cc1ccccc1CC(=O)Nc1ccc2c(C)cc(=O)oc2c1 | 3 | -3 | 94* | 0 | -1 | 4 | 7 | 7
COc1ccc(C(=O)c2no[n+]([O-])c2C(=O)c2ccc(OC)cc2)cc1 | 8 | 0 | 0 | 4 | 4 | -6 | x | x
Cc1ccc2nc(N3CCN(C(=O)CCCC(=O)O)CC3)nc(-c3ccccc3)c2c1 | 10 | 7 | 32* | -10 | -278 | 1 | 73* | 38*
COc1ccccc1CCNC(=O)C(=O)c1cn(CC(=O)N2CCOCC2)c2ccccc12 | 3 | 3 | 80* | -7 | -1 | 5 | 104* | 85*
CCOc1ccc(C(=O)N/N=C/c2ccc(SC)cc2)cc1 | 12 | 0 | -5 | 2 | 1 | -4 | x | x
CCN1CCSc2ccc(C(=O)NCc3cccc(Br)c3)cc21 | 6 | 1 | 40* | 8 | -15 | -4 | 107* | 82*
CN1C(=O)c2ccc(NC(=O)CCS(=O)(=O)c3ccccc3)cc2C1=O | 4 | -2 | 35* | 2 | -3 | -8 | 83* | 61*
C#CCn1cnc2c(oc3ccccc32)c1=O | -3 | -2 | 2 | 0 | -3 | u | x | x
C=CCc1cccc(C=Nc2cccn3cc(-c4ccccc4)nc23)c1O | 9 | -3 | 39* | 2 | -21 | 4 | + | 176*
CC(C)C(C(=O)NCC1CCCO1)N(C(=O)CNS(=O)(=O)c1ccc(F)cc1)c1ccccc1 (configuration not stated) | -5 | -2 | 1 | -4 | -1 | 1 | x | x
Cc1nc(CS(=O)(=O)c2ccc(Cl)cc2)cc(Sc2ccccc2Cl)n1 | 3 | 0 | 31* | -10 | 4 | 8 | 110* | 98*
C(=N\Nc1nc2ccccc2[nH]1)/c1ccccc1 | 15 | -3 | 0 | 9 | -16 | 42 | x | x
CC1(C)Cc2c(cnn2-c2cccc(F)c2)C(NC(=O)CN2CCCC2=O)C1 (configuration not stated) | -6 | 2 | 2 | -3 | 3 | -6 | x | x
O=C(c1cc(-c2cccs2)nc2ccccc12)N1CCN(S(=O)(=O)c2ccccc2)CC1 | 26 | 0 | 57* | -9 | 4 | 32 | 98* | 76*
Nc1cc(C(=O)O)ccc1Nc1ccccc1 | 8 | 0 | 91* | -19 | 4 | 39 | 126* | 113*
CCOc1ccc(Nc2nc(Cc3nnc(SCC(=O)NCc4ccco4)n3CC)cs2)cc1 | -5 | 0 | -2 | -7 | 7 | -1 | x | x
COc1ccc(-c2ccc(S(=O)(=O)N3CCCC3)cc2)cc1 | -3 | 3 | 24 | 1 | 0 | -2 | x | x
SMILES | GDH-TPI counter-1 | Mtb UGM inh | Mtb FBA inh | Rv3671c protease | RecA splice inh | Mtb bLac sens | Mtb FBA inh conf | GDH-TPI counter-2
O=C(O)CCc1nn2c3ccccc3n(Cc3ccccc3)c2nc1=O | 4 | -2 | 36* | 5 | 1 | -7 | 3 | 0
Cc1oc2cc(O)ccc2c(=O)c1Oc1ccccc1Br | 18 | 0 | 96* | 6 | 1 | 5 | 6 | -1
CCOC(=O)CCP(=O)(O)C(O)c1ccc(OC)cc1 (configuration not stated) | 0 | 0 | 7 | -1 | 1 | -13 | x | x
COc1ccc(NC(=O)CSCC(=O)Nc2ccccc2N2CCCCC2)cc1 | 9 | 0 | 4 | -12 | 3 | -13 | x | x
CCOc1cc(S(=O)(=O)NC2CC2)c(OCC)cc1-n1cnnn1 | -5 | 0 | 34* | -6 | -4 | -1 | 184* | 159*
COc1ccccc1Oc1nc(-c2ccccc2)cc(C)c1S(C)(=O)=O | 21 | x | 64* | -3 | 1 | 3 | 37* | 43*
O=c1oc2ccccc2cc1-c1csc(NN=C2CCCCC2)n1 | 16 | 1 | 13 | -3 | -3 | -2 | x | x
O=C(O)c1cc(S(=O)(=O)O)cc(Nc2c3ccccc3nc3ccccc23)c1O | -3 | 1 | 43* | 3 | -11 | 3 | 40* | 34*
COc1ccc(N2CCOCC2)c(NC(=O)c2cccs2)c1 | 14 | -2 | 4 | -3 | 2 | 5 | x | x
COc1ccc(CC2(C)OC(c3ccc(Cl)cc3)=NN2C(C)=O)cc1 (configuration not stated) | 5 | 3 | 7 | -8 | 17 | 7 | x | x
COc1ccc(OC)c(/C=N\NC(=O)c2c(C)nc3cc(C)ccn23)c1 | 17 | -1 | 60* | 2 | 0 | -5 | + | +
Cc1ccc(CSCc2nc3ccccc3[nH]2)cc1 | 1 | x | 2 | x | 1 | x | x | x
CCOC(=O)C1=C(O)/C(=C\c2ccc(O)c(OCC)c2)N=C1C | 6 | -1 | -4 | 12 | -1 | 3 | x | x
CCOC(=O)c1cc(C)n(CCc2ccccc2)c1C | 7 | 0 | 8 | 3 | 8 | 31 | x | x
COc1ccc(/C=C/C(=O)Nc2ccccc2C(=O)O)cc1 | 20 | 3 | -2 | -6 | -1 | 0 | x | x
Cc1cccc2[nH]c3c(N4CCN(C(=O)c5ccco5)CC4)ncnc3c12 | 17 | -1 | 44* | -20 | 2 | 5 | 58* | 42*
COC(=O)c1cccc(NC(=O)c2cnoc2C)c1 | -2 | 1 | 31* | 4 | 0 | 1 | 95* | 73*
O=[N+]([O-])c1ccc(-c2cc(-c3ccc(Cl)cc3)n[nH]2)cc1 | 27 | 0 | -1 | -19 | 3 | 2 | x | x
